Reference: PubChem BioAssay AID1159580 (chemical genetic matrix, 2015)
Hit rate of the full screen: of about 5,500 compounds, about 2,000 (36%) were called active. Inconclusive results (about 18%) are left out. Cut-off read from the data, not from the text of the source: active = normalized growth mostly below about 0.91 (no sharp cut-off); inconclusive = no clear call, values can overlap the other calls; inactive = mostly above about 0.92. This is one part of the list.

Test: chemical genetic growth profiling, strain panel (AID 1159580);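 note: tested at 20 µM; growth read once vehicle control cultures reached saturation at 30 °C; 1 = growth at the plate median or of vehicle wells; lower values mean less growth of the strain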
Details: growth OD

Measured: normalized growth

Oc1cc(O)c2c(c1)O[C@H](c1cc(O)c(O)c(O)c1)[C@H](O)C2
inactive: S. cerevisiae deletion strains, locus YJR043C, strain POL32, stronger effect = lower value 1.05 | S. cerevisiae deletion strains, locus YJR066W, strain TOR1, stronger effect = lower value 0.918 | S. cerevisiae deletion strains, locus YKL009W, strain mrt4, stronger effect = lower value 0.976 | S. cerevisiae deletion strains, locus YKL068W, stronger effect = lower value 1 | S. cerevisiae deletion strains, locus YKL085W, strain MDH1 (second series), stronger effect = lower value 1 | S. cerevisiae deletion strains, locus YKL085W, strain MDH1, stronger effect = lower value 1 | S. cerevisiae deletion strains, locus YKL160W, strain elf1, stronger effect = lower value 1.01 | S. cerevisiae deletion strains, locus YKR001C, strain vps1, stronger effect = lower value 0.973 | S. cerevisiae deletion strains, locus YKR026C, strain gcn3, stronger effect = lower value 1.02 | S. cerevisiae deletion strains, locus YKR091W, strain srl3, stronger effect = lower value 1.02 | S. cerevisiae deletion strains, locus YLL001W, strain dnm1, stronger effect = lower value 1.03 | S. cerevisiae deletion strains, locus YLL026W, stronger effect = lower value 1.02 | S. cerevisiae deletion strains, locus YLL041C, strain sdh2, stronger effect = lower value 1.02 | S. cerevisiae deletion strains, locus YLR027C, strain aat2, stronger effect = lower value 1 | S. cerevisiae deletion strains, locus YLR039C, strain RIC1, stronger effect = lower value 1.05 | S. cerevisiae deletion strains, locus YLR058C, strain SHM2, stronger effect = lower value 0.98 | S. cerevisiae deletion strains, locus YLR102C, strain apc9, stronger effect = lower value 0.976 | S. cerevisiae deletion strains, locus YLR113W, strain HOG1, stronger effect = lower value 0.977 | S. cerevisiae deletion strains, locus YLR221C, strain rsa3, stronger effect = lower value 1.01 | S. cerevisiae deletion strains, locus YLR258W, strain gsy2, stronger effect = lower value 1.01 | S. cerevisiae deletion strains, locus YLR262C, strain YPT6 (second series), stronger effect = lower value 1.03 | S. cerevisiae deletion strains, locus YLR262C, strain YPT6, stronger effect = lower value 1.06 | S. cerevisiae deletion strains, locus YLR268W, strain sec22, stronger effect = lower value 0.98 | S. cerevisiae deletion strains, locus YLR320W, strain mms22, stronger effect = lower value 1.04 | S. cerevisiae deletion strains, locus YLR330W, strain CHS5, stronger effect = lower value 1.01 | S. cerevisiae deletion strains, locus YLR342W, strain FKS1 (second series), stronger effect = lower value 0.996 | S. cerevisiae deletion strains, locus YLR342W, strain FKS1, stronger effect = lower value 1.01 | S. cerevisiae deletion strains, locus YLR357W, strain rsc2, stronger effect = lower value 0.986 | S. cerevisiae deletion strains, locus YLR370C, strain arc18, stronger effect = lower value 1.01 | S. cerevisiae deletion strains, locus YLR371W, strain rom2, stronger effect = lower value 0.981 | S. cerevisiae deletion strains, locus YLR384C, strain iki3, stronger effect = lower value 1.03 | S. cerevisiae deletion strains, locus YLR418C, strain cdc73, stronger effect = lower value 1.01 | S. cerevisiae deletion strains, locus YML016C, strain PPZ1, stronger effect = lower value 0.981 | S. cerevisiae deletion strains, locus YML032C, strain rad52, stronger effect = lower value 1.03 | S. cerevisiae deletion strains, locus YML120C, strain ndi1, stronger effect = lower value 1.04 | S. cerevisiae deletion strains, locus YML124C, strain tub3, stronger effect = lower value 0.999 | S. cerevisiae deletion strains, locus YMR058W, strain fet3, stronger effect = lower value 0.945 | S. cerevisiae deletion strains, locus YMR078C, strain ctf18, stronger effect = lower value 1 | S. cerevisiae deletion strains, locus YMR125W, strain sto1, stronger effect = lower value 1.02 | S. cerevisiae deletion strains, locus YMR129W, stronger effect = lower value 1.02 | S. cerevisiae deletion strains, locus YMR205C, strain PFK2, stronger effect = lower value 1.06 | S. cerevisiae deletion strains, locus YMR223W, strain ubp8, stronger effect = lower value 0.991 | S. cerevisiae deletion strains, locus YMR231W, strain pep5, stronger effect = lower value 0.987 | S. cerevisiae deletion strains, locus YMR307W, strain GAS1, stronger effect = lower value 1.07 | S. cerevisiae deletion strains, locus YNL067W, strain RPL9B, stronger effect = lower value 0.984 | S. cerevisiae deletion strains, locus YNL071W, strain lat1, stronger effect = lower value 1.03 | S. cerevisiae deletion strains, locus YNL153C, strain GIM3, stronger effect = lower value 0.957 | S. cerevisiae deletion strains, locus YNL183C, strain NPR1, stronger effect = lower value 0.951 | S. cerevisiae deletion strains, locus YNL209W, strain ssb2, stronger effect = lower value 1 | S. cerevisiae deletion strains, locus YNL233W, strain BNI4, stronger effect = lower value 0.987 | S. cerevisiae deletion strains, locus YNL248C, strain rpa49, stronger effect = lower value 1.03 | S. cerevisiae deletion strains, locus YNL250W, strain rad50, stronger effect = lower value 0.986 | S. cerevisiae deletion strains, locus YNL271C, strain bni1, stronger effect = lower value 0.988 | S. cerevisiae deletion strains, locus YNL298W, strain CLA4, stronger effect = lower value 0.969 | S. cerevisiae deletion strains, locus YNL307C, strain MCK1, stronger effect = lower value 0.981 | S. cerevisiae deletion strains, locus YNL322C, strain KRE1 (second series), stronger effect = lower value 1.02 | S. cerevisiae deletion strains, locus YNR049C, strain mso1, stronger effect = lower value 1.02 | S. cerevisiae deletion strains, locus YNR052C, strain pop2, stronger effect = lower value 0.994 | S. cerevisiae deletion strains, locus YOL012C, strain htz1 1.18 | S. cerevisiae deletion strains, locus YOL147C, strain pex11, stronger effect = lower value 0.988 | S. cerevisiae deletion strains, locus YOR001W, strain rrp6, stronger effect = lower value 1.03 | S. cerevisiae deletion strains, locus YOR061W, strain CKA2, stronger effect = lower value 0.99 | S. cerevisiae deletion strains, locus YOR069W, strain VPS5, stronger effect = lower value 0.99 | S. cerevisiae deletion strains, locus YOR070C, strain gyp1, stronger effect = lower value 1 | S. cerevisiae deletion strains, locus YOR080W, strain dia2, stronger effect = lower value 1.02 | S. cerevisiae deletion strains, locus YOR083W, strain WHI5, stronger effect = lower value 1.01 | S. cerevisiae deletion strains, locus YOR106W, strain vam3, stronger effect = lower value 0.999 | S. cerevisiae deletion strains, locus YOR136W, strain idh2, stronger effect = lower value 0.976 | S. cerevisiae deletion strains, locus YOR144C, strain elg1, stronger effect = lower value 1 | S. cerevisiae deletion strains, locus YOR184W, strain ser1, stronger effect = lower value 1.02 | S. cerevisiae deletion strains, locus YOR231W, strain MKK1, stronger effect = lower value 0.983 | S. cerevisiae deletion strains, locus YOR265W, strain rbl2, stronger effect = lower value 1.02 | S. cerevisiae deletion strains, locus YOR270C, strain vph1, stronger effect = lower value 1.1 | S. cerevisiae deletion strains, locus YOR290C, strain snf2, stronger effect = lower value 1.02 | S. cerevisiae deletion strains, locus YOR316C, strain cot1, stronger effect = lower value 0.98 | S. cerevisiae deletion strains, locus YPL051W, strain arl3, stronger effect = lower value 1 | S. cerevisiae deletion strains, locus YPL055C, strain LGE1, stronger effect = lower value 1.01 | S. cerevisiae deletion strains, locus YPL078C, strain atp4, stronger effect = lower value 1.05 | S. cerevisiae deletion strains, locus YPL106C, strain sse1, stronger effect = lower value 0.99 | S. cerevisiae deletion strains, locus YPL240C, strain hsp82, stronger effect = lower value 1.02 | S. cerevisiae deletion strains, locus YPL256C, strain CLN2, stronger effect = lower value 0.983 | S. cerevisiae deletion strains, locus YPR119W, strain clb2, stronger effect = lower value 0.992 | S. cerevisiae deletion strains, locus YPR141C, strain kar3, stronger effect = lower value 0.978 | S. cerevisiae deletion strains, locus YPR163C, strain tif3, stronger effect = lower value 0.988 | S. cerevisiae deletion strains, locus YPR167C, strain met16, stronger effect = lower value 1 | S. cerevisiae deletion strains, strain wtn01, stronger effect = lower value 0.975 | S. cerevisiae strains, strain wild type, stronger effect = lower value 1
